This note sets out measurements from PubChem BioAssay (NCI).

What all share (test): NCI-60 one-dose screen, 48 h (100 = growth as untreated, 0 = no growth, -100 = all killed)
Settings in all cases: 10 µM unless noted

The subject of experiment [1] is HCT-15 colon.
Experiment [2] relates to HT29 colon.
Experiment [3] has as its system SNB-75 CNS.
Experiment [4] concerns SNB-19 CNS.
Experiment [5] concerns U251 CNS.
For experiment [6], the system named is PC-3 prostate.
Experiment [7] has as its system SK-MEL-5 melanoma.
The subject of experiment [8] is UACC-62 melanoma.
For experiment [9], the system named is LOX IMVI melanoma.
The test system of experiment [10] is SK-MEL-2 melanoma.
Experiment [11] relates to EKVX NSCLC.
Experiment [12] deals with SN12C renal.
Experiment [13] has as its system UO-31 renal.
Experiment [14] deals with TK-10 renal.
In experiment [15] the test system is ACHN renal.
For experiment [16], the system named is CAKI-1 renal.
Experiment [17] relates to HL-60(TB) leukemia.
Experiment [18] deals with CCRF-CEM leukemia.
The test system of experiment [19] is SK-MEL-28 melanoma.
Experiment [20] deals with A498 renal.

Where “and” joins values, the source holds several entries; their conditions need not be identical. Equal entries are not always repeated. About 83,000 compounds went through this panel and 20% of them were active in at least one assay; those are over-represented in the sample as a whole.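 Growth was measured after 48 h exposure to one concentration of compound in 96-well plates. Values under 10 count as active.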 Unmarked numbers belong to inactive results. Calls of active or inactive are those of the source.

With `COC1C(O)CC(OC2CC(Oc3cc4cc5c(c(O)c4c(O)c3C)C(=O)[C@@H](OC3CC(OC4CC(OC6CC(C)(O)C(OC(C)=O)C(C)O6)C(O)C(C)O4)C(O)C(C)O3)[C@H]([C@H](OC)C(=O)[C@@H](O)[C@@H](C)O)C5)OC(C)C2OC(C)=O)OC1C` (some centres undefined), the growth in [1] is 1.5% (active); in [2], -23.2% (active); in experiment [3] it was -61.8% (active); in [4] it was 5.7% (active); in experiment [5], 4.79% (active); in [6], -11.5% (active). The growth in experiment [7] was -93.8% (active); in [8] it was -83% (active); in experiment [9], 3.81% (active); in experiment [10], -42.1% (active); in [11], -12.7% (active); in [12], 7.02% (active). The growth in experiment [13] was -12.5% (active); in experiment [14], 2.86% (active); in experiment [15], 2.04% (active); in experiment [16], -25.9% (active); in experiment [17], -23.8% (active); in experiment [18], -8.99% (active).

Turning to `O=S(=O)(F)c1cccc(Cl)c1C[P+](c1ccccc1)(c1ccccc1)c1ccccc1`, the growth in experiment [1] was 91.7%; in [2], 96.7%; in experiment [3], 81.2%; in [4], 100%; in [6], 85.4%; in [7], 90.4%. Further, the growth in experiment [8] was 90.2%; in experiment [9] it was 101%; in experiment [19], 109%; in [10], 97.1%; in [12], 102%; in experiment [13], 88.3%. The growth was 116% in [14]; 97.7% in [15]; 94.4% in [16]; 122% in experiment [20]; 98.9% in experiment [17]; 86.7% in [18].

As for `CN(C)c1ccc(N)cc1`, the growth in experiment [1] is 106% and 83.6%; in experiment [2] it was 102% and 37.4%; in experiment [3] it was 83.4% and 62.8%; in experiment [4], 99.5% and 47.8%; in [5], 98.2% and 17.5%; in experiment [6] it was 81.3% and 50.8%. For the same compound, the growth in experiment [7] was 96.4% and 44.5%; in [8], 89% and 43.3%; in [9] it was 94.2% and 27.2%; in [10] it was 94.2% and 71.7%; in experiment [11] it was 96.2% and 32.4%; in [12] it was 96.2% and 64.7%. Further, the growth in experiment [13] was 75%; in experiment [14], 117% and 26.5%; in [15], 99.5% and 64.9%; in [16], 78.2%; in experiment [20] it was 108% and 62.7%; in experiment [17] it was 95.1% and 38.5%. Further, the growth in experiment [18] is 87.5% and 36%.

With `CCC(=O)C(CC(C)N1CCCCCC1)(c1ccccc1)c1ccccc1` (centres undefined), the growth is 87.2% in experiment [1]; 67.1% in experiment [2]; 115% in experiment [3]; 100% in experiment [5]; 89.2% in experiment [6]; 98.2% in [7]. The growth was 94.4% in experiment [8]; 103% in experiment [9]; 94.7% in experiment [19]; 103% in experiment [10]; 90.8% in experiment [11]; 97.8% in experiment [12]. For the same compound, the growth is 67.3% in [13]; 84% in experiment [14]; 97.6% in experiment [15]; 79% in [16]; 84.5% in experiment [20]; 95.5% in experiment [17].

`Cc1cc2c(cc1-c1ccnc(/C=C/C(=O)O)c1)C(C)(C)CCC2(C)C`: the growth was 86.1% in experiment [1]; 97.9% in experiment [2]; 80.3% in experiment [3]; 90.7% in [4]; 84.1% in [5]; 86.8% in experiment [6]. The growth in experiment [7] was 67.9%; in experiment [8], 72.2%; in experiment [9] it was 46.9%; in [10], 93.9%; in experiment [11], 86.1%; in experiment [12], 88%. The growth in experiment [14] is 115%; in experiment [15], 81.6%; in [16], 91.8%; in [20], 73.7%.

In the case of `COC12CC3(C)C(C4=CC(=O)OC4)CCC3(O)C3CCC4=CC(=O)CCC4(CO1)C32` (centres undefined), the growth in [1] was 101%; in experiment [2], 103%; in [3], 90.6%; in experiment [4], 107%; in experiment [5] it was 103%; in experiment [7] it was 106%. In addition, the growth is 99.6% in [8]; 102% in experiment [9]; 122% in experiment [19]; 24.9% in [10]; 103% in experiment [11]; 105% in experiment [12]. Besides, the growth is 101% in experiment [14]; 96.8% in experiment [15]; 105% in experiment [16]; 120% in experiment [20]; 116% in [18].

Take `COc1cc2c(cc1OC)-c1c3c(cc4c1[C@@H](C2)N(C)CC4)OCO3`: the growth in [1] is 29%; in experiment [2], 29%; in [3], 57.9%; in [4] it was 48.4%; in experiment [5], 39.3%; in experiment [6] it was 39.8%. Moreover, the growth in experiment [7] is 57.9%; in [8], 45.2%; in [9] it was 26.2%; in experiment [10], 87.9%; in experiment [11], 66.7%; in experiment [12] it was 43.8%. The growth was 9.51% (active) in experiment [13]; 67.3% in experiment [14]; 18.6% in [15]; 46.9% in experiment [16]; 57% in experiment [20]; 32.5% in experiment [17]. The growth in [18] is 42.1%.

For `C#Cc1cccc(Nc2nc(Cl)nc3cc(NC(=O)CF)ccc23)c1`, the growth in experiment [1] was 35.4%; in experiment [2], 16.1%; in experiment [3], 61.2%; in [4], 89%; in experiment [5] it was 79.3%; in [6] it was 57.8%. Further, the growth is 37.3% in experiment [7]; 72.9% in experiment [8]; 65.2% in experiment [9]; 66% in experiment [10]; 71.4% in experiment [11]; 91.9% in experiment [12]. The growth in experiment [13] is 74%; in experiment [14] it was 85.7%; in experiment [15], 92.5%; in [16], 55.8%; in [20], 87.4%; in [17] it was 90.3%. In addition, in experiment [18], the growth was 93.4%.
